Rows were chosen to be rich in hits. Some 10% of all compounds tested hit in one or more screens of this group.
CtBP-E1A blk – blocks the CtBP interaction with E1A; AlphaScreen GST-E1A/His-CtBP binding, 1536-well; active compounds read low; activity change, % (concentration not given with the values); hit rate 0.49% among 340,000; AID 651724; in the data active means activity change below about -65%; inconclusive means mostly about -30% to -63%
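AlphaScreen with 125 nM GST-E1A and 125 nM His-CtBP (5X stocks) in Tris pH 8.0, 300 mM NaCl, BSA, Tween 20, TCEP. Compounds preincubated 2 h at 37 deg C, then glutathione donor/nickel acceptor beads added for 1 h at 37 deg C in dark.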
JMJD2A Tudor – inhibitors of human JMJD2A Tudor domain. O75164. AlphaScreen JMJD2A-Tudor / H3K4me3 peptide binding. Potency, µM (titrated, usually from 114 µM), usual class: inhibitors. hit rate 4.4% among 390,000. AID 504339; further: nearly all actives have a fitted effect of over 50% in size
Six1-Eya2 blk – inhibitors of human Six1/Eya2 interaction | AlphaScreen GST-Six1/His-Eya2 binding, biochemical; active compounds read low | activity change, % (test concentration not listed) | hit rate 0.56% among 360,000; in the data active means activity change below about -65%; inconclusive means mostly about -30% to -63%
Target sequence (O00167 whole entry, looked up): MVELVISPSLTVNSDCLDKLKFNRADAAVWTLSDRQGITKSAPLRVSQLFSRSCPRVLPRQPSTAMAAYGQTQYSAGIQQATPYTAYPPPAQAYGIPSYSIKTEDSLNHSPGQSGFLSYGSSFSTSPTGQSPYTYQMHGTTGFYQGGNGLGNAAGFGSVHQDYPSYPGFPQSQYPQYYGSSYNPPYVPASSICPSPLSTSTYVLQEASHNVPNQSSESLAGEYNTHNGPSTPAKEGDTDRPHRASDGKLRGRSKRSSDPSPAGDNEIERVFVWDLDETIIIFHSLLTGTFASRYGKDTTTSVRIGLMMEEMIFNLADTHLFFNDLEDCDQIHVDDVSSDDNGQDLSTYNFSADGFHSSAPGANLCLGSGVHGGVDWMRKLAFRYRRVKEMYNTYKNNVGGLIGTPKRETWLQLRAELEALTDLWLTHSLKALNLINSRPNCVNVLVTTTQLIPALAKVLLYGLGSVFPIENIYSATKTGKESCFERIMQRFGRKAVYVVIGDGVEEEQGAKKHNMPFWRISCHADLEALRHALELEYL
Target sequence (Q15475 whole entry, looked up): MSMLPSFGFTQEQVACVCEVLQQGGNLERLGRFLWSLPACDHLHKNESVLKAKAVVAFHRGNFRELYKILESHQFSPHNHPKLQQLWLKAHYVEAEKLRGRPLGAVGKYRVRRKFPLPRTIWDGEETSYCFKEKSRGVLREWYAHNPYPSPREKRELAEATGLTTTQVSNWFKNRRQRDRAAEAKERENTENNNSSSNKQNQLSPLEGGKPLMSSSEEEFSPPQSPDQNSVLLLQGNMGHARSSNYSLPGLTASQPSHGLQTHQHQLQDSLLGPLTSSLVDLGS
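AlphaScreen luminescence read after one hour at 37 °C in darkness. Pin-transferred compounds met GST-Six1 and His-Eya2 protein (5X stock 250 nM/500 nM) plus glutathione donor and Ni-chelate acceptor beads (5X, 50 ug/mL).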
HP1b chromo inh – blocks HP1-beta chromodomain binding to methylated histone tails | P83916 | AlphaScreen HP1-beta / biotin-H3K9me3 peptide binding | AID 540317 | hit rate 0.56% among 390,000 | Potency, µM (highest dose often 114 µM), usual class: inhibitors; further: nearly all actives have a fitted effect of over 70% in size
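HP1-beta protein (50 nM final) preincubated 30 min at room temperature with biotinylated H3(1-18)K9me3 peptide (50 nM) in PBS pH 7.4, 0.01% Tween-20, then compound added for 30 min. AlphaScreen streptavidin donor/nickel chelate acceptor beads (10 ug/mL final), 30 min dark, luminescence read.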
BAZ2B inh – inhibitors of human BAZ2B bromodomain. Q9UIF8. AlphaScreen BAZ2B-H3K14Ac peptide displacement. Potency, µM (doses to about 114 µM), hits mostly inhibitors. hit rate 4.4% among 360,000; further: nearly all actives have a fitted effect of over 60% in size
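Compounds, titrated to a top concentration of 110 uM, were incubated 30 min at room temperature with preformed BAZ2B/acetyl-K14 H3 peptide complex (50 nM each). Proximity signal was measured by AlphaScreen after 20 min with beads.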
G9a block – G9a (human) methyltransferase inhibition; G9a H3K9 monomethylation, AlphaScreen, 2 h; hit rate 8.8% among 350,000; Q96KQ7; AID 504332; Potency, µM (titrated, usually from 102 µM), hits mostly inhibitors; further: nearly all actives have a fitted effect of over 75% in size
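Readings reflect AlphaScreen signal from monomethyl-H3K9 antibody detection. HMT at 20 nM; substrate b-H3K9 500 nM; cofactor SAM 20 uM; 2 h RT reaction; compounds tested as titrations in qHTS with 15 min preincubation.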
Hits are given with their value; [ ] = another dose, or the depositor's remark. Unless noted, the call rests on the fitted dose curve; in most records, active means well fitted inhibition curve with a large enough effect; inconclusive means small, poorly fitted or top-dose-only effect; inactive means no such curve, though single readings can be large or run the other way.

What do the screens show for `CCOc1cccc(-c2nc3ccccc3c(=O)o2)c1`?
JMJD2A Tudor: inactive; HP1b chromo inh: inactive; BAZ2B inh: inactive; G9a block: inactive

Results for Cc1ccc(S(=O)(=O)N2CCN(C(=O)COC(=O)c3ccc(Cl)c(S(N)(=O)=O)c3)CC2)c(C)c1 ?
CtBP-E1A blk: inactive; JMJD2A Tudor: inactive; Six1-Eya2 blk: inactive; HP1b chromo inh: inactive

How did O=S(=O)(/N=C(/Nc1ccccc1F)c1ccccc1)c1ccccc1 do in these assays?
CtBP-E1A blk: inactive; JMJD2A Tudor: inactive; Six1-Eya2 blk: inactive; HP1b chromo inh: inactive; BAZ2B inh: inactive; G9a block: inactive

What do the screens show for `CN(C)S(=O)(=O)c1cc(NC(=O)CNCCN2CCOCC2)ccc1Cl`?
JMJD2A Tudor: 28µM; Six1-Eya2 blk: inactive; HP1b chromo inh: inactive; BAZ2B inh: 50µM; G9a block: 10µM

What do the screens show for `Cc1cc(C)c2c(N=NN3CCOCC3)[nH]nc2n1`?
CtBP-E1A blk: inactive; JMJD2A Tudor: inactive; Six1-Eya2 blk: inactive; HP1b chromo inh: inactive; BAZ2B inh: inactive; G9a block: 8.9µM

How did Cc1cccc(Oc2nc3c(c(=O)n(C)c(=O)n3C)n2Cc2ccccc2)c1C do in these assays?
JMJD2A Tudor: inactive; HP1b chromo inh: inactive; BAZ2B inh: inactive; G9a block: inactive

What do the screens show for `COc1ccc2sc(-c3ccccc3OC)c(-c3ccc(OCCN(C)C)cc3)c2c1`?
CtBP-E1A blk: inactive; JMJD2A Tudor: 50.1µM; Six1-Eya2 blk: inactive; HP1b chromo inh: inactive

How did Cc1ccc(N2CCN(S(=O)(=O)c3ccc(F)c(C(=O)Nc4ccc(Cl)cc4Cl)c3)CC2C)cc1 (centres undefined) do in these assays?
JMJD2A Tudor: inactive; HP1b chromo inh: inactive; BAZ2B inh: inactive; G9a block: inactive

What do the screens show for `O=C(O)c1ccc(CN2C(=O)c3cccc4c([N+](=O)[O-])ccc(c34)C2=O)cc1`?
CtBP-E1A blk: inactive; JMJD2A Tudor: inconclusive; Six1-Eya2 blk: inactive; HP1b chromo inh: inactive; BAZ2B inh: 50µM; G9a block: 45µM

What do the screens show for `CCOc1cccc(C2/C(=C(/O)c3ccc4c(c3)CC(C)O4)C(=O)C(=O)N2Cc2ccncc2)c1` (centres undefined)?
CtBP-E1A blk: inactive; JMJD2A Tudor: 22.4µM; Six1-Eya2 blk: inactive; HP1b chromo inh: inactive; BAZ2B inh: inactive

How did Cc1ccc(S(=O)(=O)N2CCC(C(=O)OCc3c(C)noc3C)CC2)cc1C do in these assays?
CtBP-E1A blk: inactive; JMJD2A Tudor: inactive; Six1-Eya2 blk: inactive; HP1b chromo inh: inactive; BAZ2B inh: inactive; G9a block: 40µM

Results for CN(CC(=O)NCCc1ccc(Cl)cc1)S(=O)(=O)c1cccs1 ?
CtBP-E1A blk: inactive; JMJD2A Tudor: inactive; Six1-Eya2 blk: inactive; HP1b chromo inh: inactive; BAZ2B inh: inactive; G9a block: inactive

What do the screens show for `Cn1cc([N+](=O)[O-])c(C(=O)Nc2cc(Oc3cccnc3)cc([N+](=O)[O-])c2)n1`?
CtBP-E1A blk: inactive; JMJD2A Tudor: inactive; Six1-Eya2 blk: inactive; HP1b chromo inh: inactive; BAZ2B inh: inconclusive; G9a block: 45µM

How did O=C(CCN1C(=O)C2CC=C(Cl)CC2C1=O)NCc1ccco1 (centres undefined) do in these assays?
CtBP-E1A blk: inactive; JMJD2A Tudor: inactive; Six1-Eya2 blk: inactive; HP1b chromo inh: inactive; BAZ2B inh: inactive; G9a block: inactive

How did CCOc1ccccc1NC(=O)CSc1ccc2nnc(-c3cccnc3)n2n1 do in these assays?
CtBP-E1A blk: -85.2; JMJD2A Tudor: inactive; Six1-Eya2 blk: -78.9; HP1b chromo inh: inactive; BAZ2B inh: inactive; G9a block: inactive

How did COc1ccc(OCCn2cncn2)cc1 do in these assays?
CtBP-E1A blk: inactive; JMJD2A Tudor: 7.94µM; Six1-Eya2 blk: inactive; HP1b chromo inh: inactive; BAZ2B inh: 56.2µM; G9a block: 22.4µM

What do the screens show for `O=[N+]([O-])c1ccc(/C=N/n2cn[nH]c2=S)cc1`?
CtBP-E1A blk: inactive; JMJD2A Tudor: 7.1µM; Six1-Eya2 blk: inactive; HP1b chromo inh: inactive; BAZ2B inh: inactive; G9a block: 7.9µM

Results for O=C(O)c1cccc(Cn2c(Cl)c(/C=N/Nc3ccccc3)sc2=O)c1 ?
CtBP-E1A blk: inactive; JMJD2A Tudor: inconclusive; Six1-Eya2 blk: inactive; HP1b chromo inh: inactive; BAZ2B inh: 25µM; G9a block: 13µM

Results for COc1ccccc1-c1cc(=O)c2c(O)ccc([N+](=O)[O-])c2o1 ?
CtBP-E1A blk: inactive; JMJD2A Tudor: inactive; Six1-Eya2 blk: inactive; HP1b chromo inh: inactive; BAZ2B inh: inactive; G9a block: inactive

What do the screens show for `CCOc1ccc(CNC(=O)CN2C(=O)C(c3ccccc3)Oc3cccnc32)cc1` (centres undefined)?
CtBP-E1A blk: inactive; JMJD2A Tudor: inactive; Six1-Eya2 blk: inactive; HP1b chromo inh: inactive; BAZ2B inh: 71µM; G9a block: inactive

Results for CC(C)CCCCCCNC(=S)Nc1ccc(S(=O)(=O)N2CCOCC2)cc1 ?
CtBP-E1A blk: inactive; JMJD2A Tudor: inactive; Six1-Eya2 blk: inactive; HP1b chromo inh: inactive; BAZ2B inh: inactive; G9a block: 0.89µM

What do the screens show for `CC(=O)c1ccc(N2CCN(C(=S)Nc3ccc(Oc4ccccc4)cc3)CC2)cc1`?
CtBP-E1A blk: inactive; JMJD2A Tudor: inactive; Six1-Eya2 blk: inactive; HP1b chromo inh: inactive; G9a block: inactive

How did CCn1cc(C(=O)NCc2ccco2)c(=O)c2ccc(C)nc21 do in these assays?
CtBP-E1A blk: inactive; JMJD2A Tudor: inactive; Six1-Eya2 blk: inactive; HP1b chromo inh: inactive; BAZ2B inh: inactive; G9a block: inactive

Results for CCOC(=O)C1=C(O)/C(=C/c2ccc(CNC(=O)C(=O)Nc3ccc(C)cc3)o2)N=C1C ?
CtBP-E1A blk: inactive; JMJD2A Tudor: inactive; Six1-Eya2 blk: inactive; HP1b chromo inh: inactive; BAZ2B inh: 50µM; G9a block: 32µM

How did CC(C)C(=O)NC(Nc1ccc(S(N)(=O)=O)cc1)C(Cl)(Cl)Cl (centres undefined) do in these assays?
CtBP-E1A blk: inactive; JMJD2A Tudor: inactive; Six1-Eya2 blk: inactive; HP1b chromo inh: inactive; BAZ2B inh: inactive; G9a block: inactive

How did Cc1ccccc1N=Nc1c(C)[nH]n(C(N)=S)c1=O do in these assays?
CtBP-E1A blk: inactive; JMJD2A Tudor: inconclusive; Six1-Eya2 blk: inactive; HP1b chromo inh: inconclusive; BAZ2B inh: inactive; G9a block: inconclusive

Results for COc1ccc(C2=NS(=O)(=O)N(C)C(C(=O)Nc3ccc4c(c3)OCO4)=C2)cc1OC ?
CtBP-E1A blk: inactive; JMJD2A Tudor: inconclusive; Six1-Eya2 blk: inactive; HP1b chromo inh: inactive; BAZ2B inh: inconclusive; G9a block: 35.5µM

From PubChem BioAssay
